Test results taken from paper PMC4336329 (PLoS ONE, 2015).
Among all 310,000 compounds or so, about 14,000 (4.5%) showed an effect of 50% or more. Effects have a minus sign here. For the sample, strong results were picked, then their nearest neighbours and some compounds at random.

Target: human ether-à-go-go-related gene (hERG) potassium channel (human, UniProt Q12809)
Assay: primary screen, population patch clamp on CHO cells stably expressing hERG; higher = less effect of the substance
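Note: peak tail current of the secondary pulse compared with the same well before compound.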

Chain of human ether-à-go-go-related gene (hERG) potassium channel (Q12809 whole entry, looked up): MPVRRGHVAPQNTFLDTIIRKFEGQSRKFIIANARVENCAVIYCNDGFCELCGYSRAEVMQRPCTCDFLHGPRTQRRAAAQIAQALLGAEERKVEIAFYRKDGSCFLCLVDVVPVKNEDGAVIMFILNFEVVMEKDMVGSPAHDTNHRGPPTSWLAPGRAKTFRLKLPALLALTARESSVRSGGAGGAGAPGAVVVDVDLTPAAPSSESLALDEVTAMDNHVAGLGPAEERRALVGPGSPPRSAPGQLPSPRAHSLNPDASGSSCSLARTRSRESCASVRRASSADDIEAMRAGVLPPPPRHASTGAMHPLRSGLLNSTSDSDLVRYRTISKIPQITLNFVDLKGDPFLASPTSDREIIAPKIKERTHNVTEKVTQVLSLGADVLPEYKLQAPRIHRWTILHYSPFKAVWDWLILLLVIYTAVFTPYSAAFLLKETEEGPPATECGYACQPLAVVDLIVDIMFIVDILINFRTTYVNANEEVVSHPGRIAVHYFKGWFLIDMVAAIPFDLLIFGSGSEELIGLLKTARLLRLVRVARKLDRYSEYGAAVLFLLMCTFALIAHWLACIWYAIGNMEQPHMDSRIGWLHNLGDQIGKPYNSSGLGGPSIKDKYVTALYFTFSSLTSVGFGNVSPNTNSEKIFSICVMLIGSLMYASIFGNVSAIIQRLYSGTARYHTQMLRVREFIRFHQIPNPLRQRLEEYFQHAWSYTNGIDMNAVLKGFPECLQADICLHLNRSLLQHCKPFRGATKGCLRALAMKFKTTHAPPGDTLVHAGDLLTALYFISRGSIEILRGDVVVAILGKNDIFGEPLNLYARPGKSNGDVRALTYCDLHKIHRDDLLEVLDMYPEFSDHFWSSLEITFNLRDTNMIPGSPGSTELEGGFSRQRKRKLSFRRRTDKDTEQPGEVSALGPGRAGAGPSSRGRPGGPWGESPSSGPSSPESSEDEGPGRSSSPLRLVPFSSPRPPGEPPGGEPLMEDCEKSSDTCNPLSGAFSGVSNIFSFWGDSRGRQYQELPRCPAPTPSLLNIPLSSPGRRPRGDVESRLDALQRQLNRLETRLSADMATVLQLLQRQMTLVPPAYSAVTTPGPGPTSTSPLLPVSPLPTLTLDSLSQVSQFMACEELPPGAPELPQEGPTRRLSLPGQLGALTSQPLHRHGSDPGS

Structure (SMILES)	hERG current change (%, negative = inhibition) at 10uM
Cc1ccccc1N(CC(=O)NC1CCCCC1)C(=O)c1csnn1	8.46%
CCN(CC)S(=O)(=O)c1cc(-c2nnc(-c3ccc(Br)cc3)o2)ccc1Br	12.7%
CNc1oc(C)nc1S(=O)(=O)c1ccc(C)cc1	10.6%
COC(=O)C1=C(c2cccc(C#N)c2)C[C@@H]2CC[C@H]1N2C(=O)N1CCC(C)CC1	-17.1%
COC(=O)CCN1CCC(c2cc(-c3cccc(C(F)(F)F)c3)n[nH]2)CC1	-72.2%
COc1ccc(CCNCC(=O)Nc2ccc(C(=O)N3CCCCC3)cc2)cc1.O=C(O)C(=O)O	4.75%
O=S(=O)(c1ccc(Cl)cc1)c1nc(-c2ccccc2F)oc1NCCN1CCOCC1	-67%
COc1ccc(S(=O)(=O)N2CCC(CN3C(=O)c4cccc5cccc(c45)C3=O)CC2)cc1	7.22%
CCCCN(CC)C(=O)C1CCC(CNS(=O)(=O)c2cccc3nsnc23)CC1 (centres unmarked)	-23.7%
CCc1nn(C(C)C(=O)N2CCN(c3ccccc3)CC2)c(=O)c2cc3occc3n12 (centres unmarked)	-25.3%
CCCn1c(C)c(C(=O)OCC)c(O)c(-c2ccccc2)c1=O	19.5%
CCCn1ncc(CN2CCCC(C(=O)c3cccc(OC(C)C)c3)C2)c1C (centres unmarked)	-48.8%
O=c1[nH]c2ccccc2nc1-c1cccs1	1.66%
COc1cccc(CN2CCN(S(=O)(=O)c3ccccc3)CC2)c1OC	-4.11%
COc1ccc(-c2cc(C)no2)cc1S(=O)(=O)NCc1cccc(C)c1	-41.5%
CC1(C)Cc2c(C#N)c(N3CCN(C(=O)c4ccco4)CC3)nc(Cc3ccccc3)c2CO1	-25.3%
Cc1ccc(CN2CC(C(=O)N(C)CC(=O)Nc3cccc(F)c3)CC2=O)cc1 (centres unmarked)	-7.16%
O=S(=O)(c1ccc(F)cc1)N1CCN(c2nc(-c3ccc(F)cc3)cs2)CC1	-8.44%
Cc1ccccc1C(=O)NC(=S)NCCC1=CCCCC1	13.4%
CC(NC(=O)c1ccc(F)cc1Cl)C1CC2CCC1C2 (centres unmarked)	4.99%
CCOC(=O)CCNC(=O)Nc1cc2nc(C)n(Cc3cccc(Cl)c3)c2nc1C	4.33%
Cc1cccc(NC(=O)CN2C(=O)COc3ccc(Cl)cc32)c1C	8.74%

Structure (SMILES)	hERG current change (%, negative = inhibition) at 10uM
CCOc1[nH]n(-c2ccc(Cl)cc2)c(=O)c1C=NCc1cccnc1	-42.1%
O=C(N/C(=C\c1ccc2c(c1)OCO2)C(=O)N1CCOCC1)c1cccs1	-42.8%
Cc1ccc2nc(COc3ccc(N(C)S(=O)(=O)c4ccccc4)cc3)cc(=O)n2c1	-56%
O=c1c2ccccc2c2ccccc2c(=O)n1CC1CCCO1 (centres unmarked)	-14.4%
COc1ccc(C(=O)/C=C/c2cccs2)c(OC(=O)c2cccc([N+](=O)[O-])c2)c1	5.34%
COc1ccc(CN(C(=O)c2cccs2)C(C(=O)NC2CCCCC2)c2ccc3ncccc3c2)cc1 (centres unmarked)	-47.9%
Cc1ccc2oc(C(=O)N(C)CCC(O)c3ccccc3)c(C)c2c1 (centres unmarked)	11.5%
CC(C)CC1(C)N=C(c2ccccc2)C(=S)N1 (centres unmarked)	8.32%
Cc1ccc(NC(=O)Cn2c(CCC(=O)O)ccc2-c2cccs2)cc1	-2.61%
Cc1ccc(Cn2nnnc2CN2CCC(O)(c3ccccc3F)CC2)cc1	-21.5%
O=C(NCc1ccco1)C1CCN(c2nc3ccccc3n2Cc2ccccc2F)CC1	-66.2%
CC(C)n1cc(CN2CCC(Oc3ccc(C(=O)N4CCCCC4)cc3)CC2)cn1	-31.6%
CCOc1ccc(N(CC(=O)NC(C(C)C)C(C)C)S(=O)(=O)c2ccc(OC)c(OC)c2)cc1	38%
CCOC(=O)C1CCN(C(C(=O)NC2CCCC2)c2ccc(C)cc2)CC1 (centres unmarked)	-21.8%
O=C(NCC1CCCCC1)C1(CC2CC(c3cccc(Br)c3)=NO2)CCNCC1 (centres unmarked)	-24.1%
COCCNC(=S)N/N=C(\C)CCc1ccc2c(c1)OCO2	-11.6%
O=S(=O)(N1CCCCC1)N1CCN(c2cc(Cl)ccc2Cl)CC1	15.2%
Cc1ccc(NS(=O)(=O)c2ccc(-n3cccn3)cc2)c(C)c1	22.8%
C=CCn1c2ccccc2c2nnc(SCC(=O)NC(C(=O)OC)C(C)C)nc21 (centres unmarked)	-15.1%
Cc1nc(NCCc2ccccc2)c(C#N)c(C)c1[N+](=O)[O-]	6.5%
Cc1nc(NCCCn2ccnc2)c2oc3ccccc3c2n1.Cl	-69.8%
Cc1ccc(NC(=O)c2ccco2)c(NC(=O)c2ccccc2C)c1	17.9%

Structure (SMILES)	hERG current change (%, negative = inhibition) at 10uM
c1ccc(-n2ncc3c(N4CCCC4)ncnc32)cc1	-8.17%
Cc1c(C(=O)NCc2ccccc2)cnn1-c1ccccc1	-2.6%
O=[N+]([O-])c1cccc(S(=O)(=O)c2ccc(NCCO)c([N+](=O)[O-])c2)c1	-51%
Cc1ccc(C(=O)N/C(=C\c2ccccc2)C(=O)OCc2ccccc2)cc1	-50.7%
COc1ccc(C(=O)Nc2ccc(-c3nnn(CC(=O)N4CCN(C(=O)c5ccco5)CC4)n3)cc2)cc1	7.09%
CCOc1ccc(OCc2cccc(C(=O)O)c2)cc1	8.48%
Cc1[nH]c2ccccc2c1/C=N/NC(N)=S	2.1%
Cc1ccc(-c2n[nH]c(=S)n2/N=C/c2ccc(C(=O)O)cc2)cc1	3.02%
COCCCN(C(=O)CSCC(=O)Nc1cccc(C)c1)c1c(N)n(Cc2ccccc2)c(=O)[nH]c1=O	11.3%
CCOc1ccc(NC(=O)Cn2nnc(C(=O)NCc3cccs3)c2N)cc1	13.8%
COc1ccccc1OC(=O)c1ccc2nsnc2c1	8.28%
Cc1cccc(Nc2ccc([N+](=O)[O-])cn2)c1	10.9%
c1csc(CNc2nc3ccccc3n2CCN2CCOCC2)c1	-28%
COc1ccc(C)c2sc(N(CCCN(C)C)C(=O)CS(=O)(=O)c3ccc(F)cc3)nc12.Cl	-60.3%
O=C1CCCC(=O)N1c1ccc(O)cc1	2.73%
C/C(CC(=O)NC1CCCCCC1)=N\NC(=O)c1cnccn1	2.01%
COc1ccc(-n2cc(CN[C@H]3CCCCNC3=O)c(-c3cccc(F)c3)n2)cc1	-64.1%
CN(Cc1ccccc1)C(=O)c1ccccc1NC(=O)c1ccccc1	-12.7%
Cc1ccc(CNC(=O)c2ccc(Cn3nc(C)cc3C)o2)cc1	-19.1%
CC(C)NCCCOc1ccc(C(C)(C)c2ccccc2)cc1.O=C(O)C(=O)O	7.21%
Cc1cc(C)nc(SCc2ccc(C(=O)N/N=C/c3ccc(C(=O)O)cc3)cc2)n1	28.6%
Br.N=c1n(CCN2CCCCC2)c2ccccc2n1CC(=O)c1ccc(Cl)c(Cl)c1	-72.6%

Structure (SMILES)	hERG current change (%, negative = inhibition) at 10uM
O=c1c2ccccc2[nH]c(=S)n1CCCN1CCN(C2CCCCC2)CC1	-53.9%
CCOc1cc(CNCCCN2CCOCC2)ccc1OCC(=O)Nc1cccc2ccccc12.Cl	-7.77%
O=c1c2ccccc2nc(/C=C/c2ccc([N+](=O)[O-])cc2)n1CCCO	-57.4%
CCCCCCc1ccc(N2C[C@H](CCCCC)[C@@H](CC(=O)NCc3ccccc3)C2=O)cc1	-1.8%
N=c1c(-c2nc3ccccc3[nH]2)cc(C(=O)c2cccs2)nn1-c1ccccc1	-50.2%
C=CCn1c(SCC(=O)N2CCCCCC2)nc2ccccc2c1=O	-59.2%
Cc1ccc2nc3c(cc(C#N)c(=O)n3-c3nccs3)c(=O)n2c1	2.51%
COc1cccc(CNC(=O)C2=C(C)C(=O)OC23CCC(C)CC3)c1 (centres unmarked)	-5.65%
COc1ccc(CCC(=O)Nc2cc(S(=O)(=O)N3CCOCC3)ccc2OC(C)C)cc1	-34.8%
COc1ccc(NC(=O)C2CCCN(c3ncccn3)C2)cc1 (centres unmarked)	3.4%
CCOC(=O)C1(Cc2ccccc2)CCCN(C2CCCC2)C1 (centres unmarked)	-2.87%
CC(C)c1ccc(N2C(=NC(=O)C3CCCO3)SC3CS(=O)(=O)CC32)cc1 (centres unmarked)	-9.87%
COc1ccc(OC)c(C2=NOC(C(=O)Nc3cccnc3)C2)c1 (centres unmarked)	-9.42%
Cc1ccccc1NC(=O)CSc1nnc(Cc2cccn2C)n1-c1ccc(F)cc1	-0.084%
N=C(N)Cc1ccccc1Sc1ccccc1.O=C(O)/C=C\C(=O)O	-1.09%
CC(=O)c1ccc(N2CCN(C(=O)c3n[nH]c4ccccc34)CC2)cc1	-34.3%
Cc1ccc(NC(=O)/C=C\C(=O)NCC(=O)O)cc1	0.434%
Cc1noc(NS(=O)(=O)c2ccc(N3CC(O)=C(c4ccccc4)C3=N)cc2)c1C	20.5%
Cc1cc(C(=O)N(C)CC2CCCN(CCc3ccc(F)cc3)C2)c(C)o1 (centres unmarked)	-75.7%
CN(CC(N)=O)S(=O)(=O)c1ccc(F)cc1	-15.7%
